“And” between values parts separate entries of the source, which are not always exact repeats. Equal entries are not always repeated. Results filed as inconclusive are left out. The source made the active and inactive calls. Calls follow the shape of the dose curve; as a rule, active = well fitted curve in the direction sought with a large enough effect; inconclusive = small, poorly fitted or top-dose-only effect, or another doubt; inactive = no such curve, though single readings can be large; an effect the other way counts as inactive or inconclusive.
Assays:
[1] = Viability qHTS for spleen associated tyrosine kinase inhibitor (SYKi) naive MV4-11 cells (AID 1963823); also: nearly all actives have a fitted effect of over 40% in size
Summary of the method: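 qHTS, SYK inhibitor-naive MV4-11; 500 cells/well; 72 hr compound exposure, 37 C; CellTiter-Glo added, 10 min RT; luminescence read.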

[2] = Viability qHTS for spleen associated tyrosine kinase inhibitor (SYKi) drug resistant MV4-11 cells (AID 1963824); also: nearly all actives have a fitted effect of over 35% in size
Summary of the method: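 SYK inhibitor-resistant MV4-11 AML cells, 500 per well, added to predispensed compounds and incubated 72 hr at 37 C, 5% CO2. Viability measured by CellTiter-Glo luminescence after 10 min at room temperature.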

[3] = Quantitative highthroughput screen to assess conditional lethalithy of NOMO1 cells grown in Human Plasma-Like Medium with dialyzed fetal bovine serum (HPLM+ds) (AID 1963878); also: nearly all actives have a fitted effect of over 35% in size
Summary of the method: (§1)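 Each medium arm—HPLM with 10% dialyzed FBS, or RPMI1640 with 5 mM glucose and 10% untreated or dialyzed FBS—was screened against an 11-point, 3-fold compound titration for 48 h at 37 °C, with CellTiter-Glo luminescence as endpoint.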

[4] = Cellular viability qHTS for adrenocortical cancer (ACC) cell line SW-13 (AID 1963989); settings: SW-13 ACC cells viability, CellTiter-Glo, 48 h; activity (max response): stronger effect = lower value; also: nearly all actives have a fitted effect of over 65% in size
Summary of the method: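 Luminescent ATP read-out (CellTiter-Glo, 20 min at room temperature) measured metabolically competent SW-13 cells after 48 h compound treatment. Final concentrations spanned up to 46 uM; bortezomib served as positive control.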

[5] = Cellular viability qHTS for adrenocortical cancer (ACC) cell line NCI-H295R (AID 1963990); also: nearly all actives have a fitted effect of over 60% in size
Summary of the method: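 IC50 and maximal efficacy derive from four-parameter logistic modelling of titration curves, with reads scaled between DMSO-only wells (0%) and doxorubicin hydrochloride (100% inhibition). Compounds spanned up to 46 uM over 48 h.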

[6] = Quantitative highthroughput screen to assess conditional lethalithy of P12 Ichikawa cells grown in Human Plasma-Like Medium with dialyzed fetal bovine serum (HPLM+ds) (AID 1963879); settings: Potency: viability; also: nearly all actives have a fitted effect of over 35% in size
Summary of the method: as §1

[7] = Quantitative highthroughput screen to assess conditional lethalithy of P12 Ichikawa cells grown in RPMI1640 with dialyzed fetal bovine serum (RPMI+ds) (AID 1963880); settings: Potency: P12-Ichikawa viability; also: nearly all actives have a fitted effect of over 35% in size
Summary of the method: as §1

[8] = Quantitative highthroughput screen to assess conditional lethalithy of P12 Ichikawa cells grown in RPMI1640 with untreated serum (RPMI+s) (AID 1963881); settings: Potency: viability; also: nearly all actives have a fitted effect of over 35% in size
Summary of the method: as §1

[9] = Quantitative highthroughput screen to assess conditional lethalithy of SEM cells grown in RPMI1640 with dialyzed fetal bovine serum (RPMI+ds) (AID 1963884); also: nearly all actives have a fitted effect of over 35% in size
Summary of the method: as §1

[10] = Quantitative highthroughput screen to assess conditional lethalithy of SEM cells grown in Human Plasma-Like Medium with dialyzed fetal bovine serum (HPLM+ds) (AID 1963882); also: nearly all actives have a fitted effect of over 35% in size
Summary of the method: as §1

[11] = Quantitative highthroughput screen to assess conditional lethalithy of SEM cells grown in RPMI1640 with unreated serum (RPMI+s) (AID 1963883); also: nearly all actives have a fitted effect of over 35% in size
Summary of the method: as §1

Measured: Potency
Potency is read from the fitted curve at half-maximal effect.

OC(c1cc(C(F)(F)F)nc2c(C(F)(F)F)cccc12)C1CCCCN1 (stereo not given)
active: [1] 18.6 µM | [2] 9.34 µM | [3] 23.5 µM | [4] 22.4 µM | [5] 25.1 µM

CC(C)(O)CNc1nc(Nc2ccnc(C(F)(F)F)c2)nc(-c2cccc(C(F)(F)F)n2)n1
active: [1] 14.8 µM | [2] 14.8 µM | [6] 2.95 µM | [7] 2.95 µM | [8] 2.95 µM | [9] 3.31 µM

FC(F)c1nc2ccccc2n1-c1nc(N2CCOCC2)nc(N2CCOCC2)n1
active: [1] 0.186 µM | [2] 820 nM and 525 nM | [3] 0.0148 µM | [5] 0.562 µM

CCN(CCO)CCCOc1ccc2c(Nc3cc(CC(=O)Nc4cccc(F)c4)[nH]n3)ncnc2c1
active: [1] 0.0411 µM | [2] 0.186 µM | [6] 0.166 µM | [7] 0.187 µM | [8] 0.148 µM | [10] 0.296 µM | [11] 0.264 µM | [9] 0.235 µM | [4] 20 µM

CN1CCCN(C(=O)c2cccc(-c3ccc(C=C4C(=O)Nc5ccc(Cl)cc54)o3)c2)CC1
active: [1] 0.517 µM | [2] 0.461 µM | [6] 2.96 µM | [7] 14.8 µM | [8] 5.9 µM | [10] 5.9 µM | [11] 1.32 µM

CC1=C(C(=O)Nc2cc3cn[nH]c3cc2F)C(c2ccc(Cl)cc2F)N=C(c2ccnc(Cl)c2)N1 (stereo not given)
active: [1] 4.61 µM | [2] 4.61 µM and 5.9 µM | [6] 20.9 µM | [7] 20.9 µM | [8] 18.7 µM | [10] 16.6 µM | [11] 18.7 µM | [9] 16.6 µM | [5] 25.1 µM
